Broadly, the inhibition is the percentage by which the read-out fell short of the control.

From PubChem BioAssay come the findings set out here.

Test [1] deals with TRPC4 beta (transient receptor potential cation channel C4), mouse. As to the kind of experiment: activators of mouse TRPC4 channel, confirmation, cell-based, Fluo4 calcium, HEK293 TRPC4beta/mu-opioid, duplicates, 10 µM (AID 2426;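 active = fluorescence ratio normalized to control raised more than 50% in primary screen plus both repeat runs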). As to conditions: Fluo4 calcium fluorescence, at 10 µM; stronger effect = higher value.
Test [2] deals with transient receptor potential cation channel C4 beta (TRPC4), mouse. Description: activators of mouse TRPC4 channel, confirmation, cell-based, second round, Fluo4, HEK293 TRPC4beta/mu-opioid, 1 µM (AID 2461). As to conditions: Fluo4 calcium fluorescence, at 1 µM; stronger effect = higher value.
Test [3] relates to TRPC4 (transient receptor potential cation channel C4 beta), mouse. Description: positive allosteric modulators of mouse TRPC4, confirmation, cell-based, second round, Fluo-4, HEK293 TRPC4beta/mu-opioid, 1 µM (AID 2554;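 active = primary screen hit whose fluorescence ratio, in both repeats, exceeds the weak agonist control mean by 3 SD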). As to conditions: DAMGO EC20, Fluo-4 calcium flux, at 1 µM; stronger effect = higher value. A general note: Calcium flux is commonly read through the fluorescence of an indicator in the cells.

Test [4] relates to TRPC4 beta (transient receptor potential cation channel C4), mouse. Description: positive allosteric modulators of mouse TRPC4, confirmation, cell-based, Fluo-4, HEK293 TRPC4beta/mu-opioid (AID 2555;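 active = primary screen hit whose calcium fluorescence ratio, in both repeats, exceeds the weak agonist control mean by 3 SD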). As to conditions: DAMGO EC20, Fluo-4 calcium flux, at 10 µM; stronger effect = higher value.
The target of test [5] is Short transient receptor potential channel 4 (Mus musculus) (UniProt Q9QUQ5). As to the kind of experiment: inhibitors of mouse TRPC4 channel, confirmation, cell-based, Fluo4, HEK293 TRPC4beta/mu-opioid (AID 2636;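 active = calcium signal cut by more than 3 SD below the full-agonist control yet still positive, in both repeats and the earlier primary screen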). The settings on record: DAMGO, Fluo4 calcium flux, at 10 µM; stronger effect = higher value.
For test [6] the target is unchanged. As to the kind of experiment: inhibitors of mouse TRPC4 channel, confirmation, cell-based, second round, Fluo4, HEK293 TRPC4beta/mu-opioid, 1 µM (AID 2637;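 active = calcium signal ratio cut to more than 3 SD under the fully stimulated control mean yet still positive, in both repeats and the primary screen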;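 as to inhibition: percent of integrated ratio relative to wells lacking test compound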). The settings on record: Fluo4 calcium flux, DAMGO, at 1 µM; stronger effect = higher value.
For test [7] the target is unchanged. As to the kind of experiment: mouse TRPC4 channel activators, dose response, cell-based, HEK293 TRPC4/mu-opioid, Fluo-4 calcium (AID 434937;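 active = primary screen activator hit with a dose response curve and TRPC4 channel activation at any tested dose; inactive = no activation, no dose response, or not a primary hit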).
Test [8] shares this target. As to the kind of experiment: TRPC4 positive allosteric modulators, dose response, cell-based, HEK293 TRPC4/mu-opioid, Fluo-4 calcium, EC20 DAMGO (AID 434941;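 active = earlier screen potentiator hit that boosts the TRPC4 ion channel at some dose, with a dose response; inactive = no potentiation, no dose response, or not a prior hit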;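 also: calcium entry triggered by an EC20 dose of DAMGO at the co-expressed mu-opioid receptor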).
Test [9] deals with Short transient receptor potential channel 6 (Mus musculus) (UniProt Q61143). As to the kind of experiment: inhibition of mouse TRPC6 channel, confirmation, selectivity assay for TRPC4 inhibitor project, cell-based, HEK293, membrane potential dye, duplicate (AID 434948;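 active = active in primary screen and both duplicates, each dropping signal beyond three positive-control SD with fluorescence still positive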). The settings on record: HEK293 TRPC6, membrane potential dye fluorescence, at 10 µM, stimulated with maximal-effect acetylcholine; stronger effect = higher value.

Test [10] has the same target. Description: activation of mouse TRPC6 channel, confirmation, selectivity assay for TRPC4 activator project, cell-based, HEK293, membrane potential dye, duplicate (AID 434950;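 active = membrane potential signal rise above negative control mean plus 3 SD in both duplicates, also active in the earlier TRPC4 screen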). The settings on record: HEK293 TRPC6, membrane potential fluorescence, at 10 µM; stronger effect = higher value.
Test [11] has the same target. As to the kind of experiment: TRPC6 potentiation by TRPC4 potentiator hits, confirmation, selectivity assay for TRPC4 potentiator project, HEK293 cells, membrane potential dye, duplicate (AID 434952;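 active = compound raising the membrane signal above positive-control mean plus 3 SD in both repeats, and a primary screen hit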). The settings on record: HEK293 TRPC6, membrane potential dye fluorescence, at 10 µM, maximal acetylcholine added after compound; stronger effect = higher value.
For test [12], the target named is Short transient receptor potential channel 4 (Mus musculus) (UniProt Q9QUQ5). As to the kind of experiment: calcium flux activators in TRPC4/5HT1a cells, counter-screen for TRPC4 activator project, cell-based, second counter screen, HEK293 TRPC4/5HT1a, Fluo-4 (AID 434977;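 active = calcium signal rise above buffer-control mean plus 5 SD in both duplicates, and also a hit in the primary screen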). The settings on record: Fluo-4 calcium flux, at 10 µM; stronger effect = higher value.
A short description of test [13]: calcium flux inhibitors in TRPC4/5HT1a cells, confirmation, counter-screen for TRPC4 inhibitor project, cell-based, second counter screen, HEK293 TRPC4/5HT1a, Fluo-4 (AID 434978;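 active = primary screen active whose calcium signal fell more than 3 SD beyond the full-serotonin control mean in both duplicate plates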;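 as to outcome: serotonin given first at submaximal then at maximal dose after compound preincubation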). As to conditions: Fluo-4 calcium flux, at 10 µM, serotonin added to trigger calcium flux; stronger effect = higher value.
The test system of test [14] is TRPC4 (mouse), co-expressed with 5HT1a in HEK293. Description: calcium flux potentiators in TRPC4/5HT1a cells, confirmation, counter-screen for TRPC4 potentiator project, cell-based, second counter screen, HEK293 TRPC4/5HT1a, Fluo-4 (AID 434979;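 active = signal rise over 3 SD above mean of control wells given weak agonist, in both repeats and first screen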). As to conditions: Fluo-4 calcium flux, at 10 µM, serotonin added at its EC20 dose; stronger effect = higher value.
A short description of test [15]: calcium flux activation in mu-opioid HEK293 cells, confirmation, counter-screen for TRPC4 activator project, cell-based, HEK293 mu-opioid receptor line (AID 449723;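 active = hit in primary screen, with calcium signal over 5 SD above buffer well mean in both duplicates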;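 also: counter screen cells carry the mu-opioid receptor alone and lack TRPC4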). The settings on record: Fluo-4 calcium fluorescence, at 10 µM; stronger effect = higher value.
A short description of test [16]: calcium flux enhancement in mu-opioid HEK293 cells, confirmation, counter-screen for TRPC4 allosteric potentiator project, cell-based, HEK293 mu-opioid receptor line (AID 449724;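 active = calcium signal rise more than 3 SD above the low-dose agonist control mean, in both duplicate plates and the primary screen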;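 also: HEK293 cells carrying mu-opioid receptor only with no TRPC4 channel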). The settings on record: Fluo-4 calcium flux, at 10 µM, compound added before EC20 DAMGO stimulus; stronger effect = higher value.

For some assays here: Measured potencies and affinities stand elsewhere. Calls of active or inactive are those of the source.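 The calls were made as follows, unless noted: active = primary screen active and over 50% activation in each of two duplicate runs; inactive = the rest.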

Short transient receptor potential channel 4 (Mus musculus), sequence (Q9QUQ5 whole entry, looked up): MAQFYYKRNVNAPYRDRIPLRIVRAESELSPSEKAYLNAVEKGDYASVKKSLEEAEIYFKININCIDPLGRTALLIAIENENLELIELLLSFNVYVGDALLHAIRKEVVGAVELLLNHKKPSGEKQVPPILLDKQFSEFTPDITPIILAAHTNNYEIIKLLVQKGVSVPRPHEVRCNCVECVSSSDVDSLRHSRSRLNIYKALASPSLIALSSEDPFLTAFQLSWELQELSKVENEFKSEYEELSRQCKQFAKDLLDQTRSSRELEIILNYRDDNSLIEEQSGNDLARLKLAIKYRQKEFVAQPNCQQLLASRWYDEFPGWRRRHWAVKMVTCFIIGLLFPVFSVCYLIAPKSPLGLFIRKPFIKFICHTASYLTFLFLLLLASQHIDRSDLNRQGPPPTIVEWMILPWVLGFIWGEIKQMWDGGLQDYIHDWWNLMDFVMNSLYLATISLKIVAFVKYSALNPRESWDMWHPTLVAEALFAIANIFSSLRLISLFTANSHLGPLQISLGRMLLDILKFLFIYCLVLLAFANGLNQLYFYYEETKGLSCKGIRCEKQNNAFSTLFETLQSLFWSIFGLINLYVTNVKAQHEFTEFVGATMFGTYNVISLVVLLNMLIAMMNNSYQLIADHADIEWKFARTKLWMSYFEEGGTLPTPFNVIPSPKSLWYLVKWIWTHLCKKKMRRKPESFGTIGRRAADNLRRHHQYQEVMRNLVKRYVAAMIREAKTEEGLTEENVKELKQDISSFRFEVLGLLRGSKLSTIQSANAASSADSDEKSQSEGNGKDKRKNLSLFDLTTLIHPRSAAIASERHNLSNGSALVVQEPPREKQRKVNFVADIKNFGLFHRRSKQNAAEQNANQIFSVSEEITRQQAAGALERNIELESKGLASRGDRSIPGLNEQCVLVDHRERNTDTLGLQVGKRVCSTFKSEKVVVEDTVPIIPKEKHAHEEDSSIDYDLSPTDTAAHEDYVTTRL
Short transient receptor potential channel 6 (Mus musculus), sequence (Q61143 whole entry, looked up): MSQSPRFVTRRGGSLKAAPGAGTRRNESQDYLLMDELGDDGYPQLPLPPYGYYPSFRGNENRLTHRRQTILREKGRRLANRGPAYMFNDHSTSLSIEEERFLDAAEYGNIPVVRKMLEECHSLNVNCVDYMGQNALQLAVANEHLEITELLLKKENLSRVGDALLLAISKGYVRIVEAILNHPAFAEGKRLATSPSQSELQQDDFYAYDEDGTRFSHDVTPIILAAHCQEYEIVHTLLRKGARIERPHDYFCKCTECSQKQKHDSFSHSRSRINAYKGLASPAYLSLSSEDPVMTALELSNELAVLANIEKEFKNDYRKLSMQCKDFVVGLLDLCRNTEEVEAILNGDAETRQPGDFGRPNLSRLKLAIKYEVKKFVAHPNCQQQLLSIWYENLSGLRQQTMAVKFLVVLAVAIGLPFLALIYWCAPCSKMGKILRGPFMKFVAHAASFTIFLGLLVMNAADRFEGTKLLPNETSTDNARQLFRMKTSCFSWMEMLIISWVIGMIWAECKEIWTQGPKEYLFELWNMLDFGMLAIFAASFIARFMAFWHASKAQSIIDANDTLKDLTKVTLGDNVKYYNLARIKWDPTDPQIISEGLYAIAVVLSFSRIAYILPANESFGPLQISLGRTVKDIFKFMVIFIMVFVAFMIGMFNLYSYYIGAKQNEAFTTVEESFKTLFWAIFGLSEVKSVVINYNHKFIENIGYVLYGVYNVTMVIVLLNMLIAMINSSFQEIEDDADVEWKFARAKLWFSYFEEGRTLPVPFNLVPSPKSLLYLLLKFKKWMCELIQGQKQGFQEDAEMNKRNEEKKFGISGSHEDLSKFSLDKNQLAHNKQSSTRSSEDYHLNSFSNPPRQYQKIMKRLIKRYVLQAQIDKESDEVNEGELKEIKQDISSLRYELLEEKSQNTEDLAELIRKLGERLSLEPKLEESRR

For `Cc1onc(-c2c(F)cccc2Cl)c1C(=O)N(C)CC(=O)Nc1cccc(F)c1`, the outcome in test [1], in test [2], in [3], in test [4], in test [6] and in [7] was inactive. Moreover, the outcome in test [8], in [9], in [10], in test [11], in test [12] and in test [13] was inactive. Besides, the outcome in test [14], in test [15] and in test [16] was inactive. Besides, the inhibition in test [5] was 84% (active).
As for `CCCCOc1ccc(Nc2cc(Cl)ccc2C(=O)O)cn1`, the result in test [1], in test [2], in test [3], in [4], in test [5] and in test [6] was inactive. The outcome in [7], in test [8], in test [9], in test [10], in test [11] and in test [12] was inactive. Further, the result in [14], in test [15] and in [16] was inactive. Moreover, the inhibition in test [13] is 27.6% (active).
In the case of `O=C(C[N+]1(CC#Cc2ccccc2)CCCCC1)c1ccc(Cl)cc1`, the result in test [1], in [2], in test [3], in [4], in test [6] and in test [7] was inactive. Besides, the outcome in [8], in test [9], in [10], in test [11], in test [12] and in test [14] was inactive. Besides, the result in test [15] and in test [16] was inactive. Further, the inhibition was 86% (active) in test [5] and 40.2% (active) in test [13].
`Cc1nc(Cl)nc(N(C)c2ccccc2)c1[N+](=O)[O-]`: the result in [1], in test [2], in test [3], in test [4], in test [7] and in [8] was inactive. Besides, the molecule was classed as inactive in [9], in test [10], in [11], in test [12], in [14] and in test [15]. In addition, the outcome in test [16] was inactive. Besides, the figures for the inhibition in test [5], in test [6] and in [13] were 97% (active), 49% (active) and 43.6% (active), respectively.
On to `COc1cccc(Cn2c(Oc3ccccc3)nc3c2c(=O)n(C)c(=O)n3C)c1`, for which the outcome in test [1], in [2], in test [3], in test [4], in test [7] and in test [8] was inactive. Also, the molecule was classed as inactive in test [9], in test [10], in test [11], in [12], in test [14] and in test [15]. The result in test [16] was inactive. For the same molecule, the inhibition in [5] is 81% (active); in test [6] it was 43% (active); in test [13], 40.4% (active).
As for `Cc1ccc2cc(CN(CCCN3CCOCC3)C(c3nnnn3Cc3ccco3)C(C)C)c(=O)[nH]c2c1C` (centres undefined), the result in [1], in test [2], in test [3], in test [4], in test [7] and in test [8] was inactive. Besides, the result in test [9], in test [10], in [11], in [12], in [13] and in test [14] was inactive. The outcome in test [15] and in test [16] was inactive. Also, the figures for the inhibition in test [5] and in test [6] were 98% (active) and 72% (active), respectively.
For `Cc1ccc(-c2[nH]c3ccccc3c2SCCN)cc1`, the outcome in [1], in test [2], in test [3], in test [4], in test [5] and in [6] was inactive. Besides, the outcome in [7], in [8], in [10], in [11], in test [12] and in [13] was inactive. Moreover, the result in [14], in test [15] and in test [16] was inactive. Further, in test [9], the inhibition is 34.5% (active).
In the case of `CCOC(=O)C1(CCOc2ccccc2)CCN(Cc2cccn2-c2ncccn2)CC1`, the outcome in test [1], in [2], in test [3], in test [4], in test [7] and in [8] was inactive. Besides, the molecule was called inactive in [10], in [11], in test [12], in test [13], in test [14] and in [15]. Further, the outcome in test [16] was inactive. For the same molecule, the values for the inhibition in [5], in test [6] and in test [9] were 86% (active), 43% (active) and 52.5% (active), respectively.
Consider `COc1ccc(C(c2nnnn2C2CCCC2)N2CCN(c3ccccc3)CC2)cc1` (centres undefined), for which the outcome in [1], in test [2], in [3], in [4], in [6] and in [7] was inactive. Also, the result in test [8], in test [9], in test [10], in test [11], in test [12] and in test [13] was inactive. Further, the result in [14], in test [15] and in test [16] was inactive. Besides, the inhibition in test [5] is 52% (active).
Regarding `Cc1ccc(OCc2cc(C(=O)N(C)CCc3nc4ccccc4[nH]3)no2)cc1C`, the outcome in [1], in test [2], in test [3], in test [4], in test [6] and in test [7] was inactive. Moreover, the result in test [8], in test [9], in test [10], in test [11], in test [12] and in test [13] was inactive. For the same molecule, the outcome in test [14], in test [15] and in test [16] was inactive. The inhibition in [5] was 69% (active).
For `Cc1cc(OCc2cc(C(=O)NCCN3CCCCC3CO)no2)cc(C)c1Cl` (centres undefined), the result in test [1], in test [2], in [3], in [4], in [6] and in test [7] was inactive. Further, the result in test [8], in [9], in test [10], in test [11], in test [12] and in test [14] was inactive. For the same molecule, the outcome in test [15] and in test [16] was inactive. Moreover, the inhibition in test [5] was 93% (active); in test [13] it was 21.5% (active).
Regarding `CC(NCCC(Cc1ccccc1)c1ccco1)c1ccccc1` (centres undefined), the result in test [1], in [2], in test [3], in test [4], in test [6] and in test [7] was inactive. For the same molecule, the outcome in test [8], in [10], in test [11], in [12], in test [14] and in test [15] was inactive. In addition, the outcome in test [16] was inactive. The inhibition in test [5] is 97% (active); in test [9] it was 39% (active); in test [13] it was 28.4% (active).
Regarding `Cc1nc(Cl)c(Cl)n1CCOc1ccccc1`, the outcome in [1], in test [2], in test [3], in [4], in [7] and in test [8] was inactive. For the same molecule, the result in test [9], in [10], in test [11], in test [12], in test [14] and in test [15] was inactive. For the same molecule, the result in [16] was inactive. The inhibition was 94% (active) in test [5], 46% (active) in test [6] and 18.9% (active) in [13].
Take `CCOC(=O)c1c(NC(=O)C2CC(Cl)=CCC2C(=O)O)sc2c1CCCCC2` (centres undefined): the result in test [1], in test [2], in test [3], in [4], in [7] and in test [8] was inactive. The call in [9], in [10], in test [11], in test [12], in test [14] and in test [15] was inactive. The result in test [16] was inactive. In addition, the inhibition in test [5] is 96% (active); in test [6], 43% (active); in test [13], 31.8% (active).
